Results from PubChem BioAssay.

What was measured:
[1] = system: Botulinum neurotoxin type F light chain protease (Clostridium botulinum); assay: Clostridium botulinum type F light chain protease inhibitors, microsphere substrate cleavage, validation (AID 588459); details: multiplex microsphere protease substrate cleavage assay, flow cytometry; at 10 µM; stronger effect = higher value
[2] = molecular target: Botulinum neurotoxin type A (Clostridium botulinum) (UniProt P0DPI0); assay: BoNT/A light chain protease inhibitors, biochemical, multiplex microsphere flow cytometry, validation set (AID 588460); details: at 10 µM, stronger effect = higher value
[3] = molecular target: Lethal factor (Bacillus anthracis) (UniProt P15917); assay: Bacillus anthracis lethal factor inhibition, microsphere flow cytometry protease assay, validation at 10 µM (AID 588461); details: multiplex microsphere protease cleavage assay, stronger effect = higher value

Measured: inhibition

Lethal factor (Bacillus anthracis), sequence (P15917 whole entry, looked up): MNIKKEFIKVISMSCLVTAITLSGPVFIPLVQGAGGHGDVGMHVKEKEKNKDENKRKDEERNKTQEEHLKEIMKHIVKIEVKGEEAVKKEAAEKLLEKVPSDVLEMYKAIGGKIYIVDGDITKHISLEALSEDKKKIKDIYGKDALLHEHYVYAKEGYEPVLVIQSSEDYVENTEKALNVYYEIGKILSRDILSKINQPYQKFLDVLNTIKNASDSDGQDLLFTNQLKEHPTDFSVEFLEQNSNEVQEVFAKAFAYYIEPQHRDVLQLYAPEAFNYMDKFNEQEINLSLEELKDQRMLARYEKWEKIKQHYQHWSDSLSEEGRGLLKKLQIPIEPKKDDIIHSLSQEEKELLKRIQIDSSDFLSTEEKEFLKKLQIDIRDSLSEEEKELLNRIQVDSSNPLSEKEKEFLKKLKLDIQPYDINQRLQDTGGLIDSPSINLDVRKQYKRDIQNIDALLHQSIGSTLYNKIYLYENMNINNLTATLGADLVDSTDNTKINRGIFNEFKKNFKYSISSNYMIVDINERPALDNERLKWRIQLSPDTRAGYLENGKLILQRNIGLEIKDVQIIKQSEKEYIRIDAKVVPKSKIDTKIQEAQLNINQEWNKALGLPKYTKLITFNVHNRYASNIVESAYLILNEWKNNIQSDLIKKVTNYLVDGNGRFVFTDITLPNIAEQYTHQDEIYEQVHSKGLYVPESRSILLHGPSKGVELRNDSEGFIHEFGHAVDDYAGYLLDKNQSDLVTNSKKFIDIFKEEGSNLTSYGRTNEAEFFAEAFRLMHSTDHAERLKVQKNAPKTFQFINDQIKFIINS
Botulinum neurotoxin type A (Clostridium botulinum), sequence (P0DPI0 whole entry, looked up): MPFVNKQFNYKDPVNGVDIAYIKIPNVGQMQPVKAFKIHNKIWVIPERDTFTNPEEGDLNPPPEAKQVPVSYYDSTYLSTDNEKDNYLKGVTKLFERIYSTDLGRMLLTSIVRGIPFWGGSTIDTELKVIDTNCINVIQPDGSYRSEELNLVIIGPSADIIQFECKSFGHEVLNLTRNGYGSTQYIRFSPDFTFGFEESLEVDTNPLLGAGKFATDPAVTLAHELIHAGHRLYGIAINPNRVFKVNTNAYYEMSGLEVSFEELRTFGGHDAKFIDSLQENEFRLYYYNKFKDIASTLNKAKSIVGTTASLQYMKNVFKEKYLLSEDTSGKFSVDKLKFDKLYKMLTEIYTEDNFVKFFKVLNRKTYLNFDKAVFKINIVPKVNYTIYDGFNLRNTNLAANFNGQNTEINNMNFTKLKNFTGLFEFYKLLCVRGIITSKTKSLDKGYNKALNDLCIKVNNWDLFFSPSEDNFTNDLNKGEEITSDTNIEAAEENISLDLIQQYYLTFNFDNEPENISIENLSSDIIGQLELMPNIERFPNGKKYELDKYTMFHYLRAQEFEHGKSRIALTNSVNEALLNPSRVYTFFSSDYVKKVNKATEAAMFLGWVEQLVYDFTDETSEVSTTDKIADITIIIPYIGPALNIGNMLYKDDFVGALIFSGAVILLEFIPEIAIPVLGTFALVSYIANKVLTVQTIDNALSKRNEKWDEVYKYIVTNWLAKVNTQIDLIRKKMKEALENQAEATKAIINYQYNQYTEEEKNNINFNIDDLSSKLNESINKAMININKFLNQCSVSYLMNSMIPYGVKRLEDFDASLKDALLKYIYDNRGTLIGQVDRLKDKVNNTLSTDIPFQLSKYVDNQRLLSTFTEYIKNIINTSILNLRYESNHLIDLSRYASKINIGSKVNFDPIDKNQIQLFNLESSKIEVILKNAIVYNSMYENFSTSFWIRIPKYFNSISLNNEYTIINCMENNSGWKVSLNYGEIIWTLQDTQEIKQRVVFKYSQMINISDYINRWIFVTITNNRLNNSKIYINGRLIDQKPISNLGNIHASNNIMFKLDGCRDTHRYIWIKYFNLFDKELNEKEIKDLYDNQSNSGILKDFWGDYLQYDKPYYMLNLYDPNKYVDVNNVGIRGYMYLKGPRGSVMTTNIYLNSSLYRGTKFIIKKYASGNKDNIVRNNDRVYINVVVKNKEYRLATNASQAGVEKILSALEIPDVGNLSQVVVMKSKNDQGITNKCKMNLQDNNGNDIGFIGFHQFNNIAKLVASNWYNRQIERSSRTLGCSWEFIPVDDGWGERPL

O=C(O)C1Cc2ccccc2CN1S(=O)(=O)c1ccccc1 (stereo not drawn)
inactive: [1] 0.8% | [2] 0.6% | [3] -3.3%

CN1CCN(CCCN2c3ccccc3Sc3ccc(Cl)cc32)CC1
inactive: [1] -3.9% | [2] -3.2% | [3] -10.3%

CC#C[C@]1(O)CC[C@H]2[C@@H]3CCC4=CC(=O)CCC4=C3[C@@H](c3ccc(N(C)C)cc3)C[C@@]21C
inactive: [1] -3.9% | [2] -2% | [3] -7.2%

CN(C)c1ccc(C(CN)c2c[nH]c3ccccc23)cc1 (stereo not drawn)
inactive: [1] -5.8% | [2] -1.5% | [3] -3.4%

Cc1onc(-c2c(Cl)cccc2Cl)c1C(=O)NC1C(=O)N2C1SC(C)(C)C2C(=O)O (stereo not drawn)
inactive: [1] 1.2% | [2] 0.2% | [3] 2.3%

O=C(Cc1c[nH]c2ccccc12)OCCOC(=O)Cc1c[nH]c2ccccc12
inactive: [1] 0.9% | [2] -0.1% | [3] -5.9%

c1ccc2c3c(c(CN4CCCCC4)cc2c1)COC3
inactive: [1] 5.7% | [2] -1% | [3] 0.6%

COc1cccc2c(=O)c3ccccc3oc12
inactive: [1] 12.6% | [2] 3.9% | [3] -4.2%

COc1ccc(NC(=O)N2CCCCC2c2cccnc2)cc1 (stereo not drawn)
inactive: [1] 2.7% | [2] 0.7% | [3] -0.9%

Oc1ccc(/C=C/c2cc(O)cc(O)c2)cc1
inactive: [1] -6.7% | [2] -2.2% | [3] 3.7%

C[C@]12CC[C@@H]3c4ccc(O)cc4CC[C@H]3[C@@H]1CC[C@@H]2OC(=O)CCC(=O)O
inactive: [1] -0.1% | [2] -0.4% | [3] -10%
